Assay results from PubChem BioAssay (EPA / NIEHS).
Inconclusive results are not listed. The source made the active and inactive calls. How the source made its calls: active means hit-call score of the fitted dose curve at least 0.9, where 1 is the maximum; inconclusive means response in the unintended direction; inactive means score below 0.9.

The compounds below were run against Estrogen receptor (Homo sapiens) (UniProt P03372) (assay: CCTE_Deisenroth_AIME_384WELL_LUC_Active: CCTE's 384-well Estrogen Receptor Transactivation Assay with AIME metabolic competence (ERTA luciferase; metabolism positive), Deisenroth Lab (AID 2284030)).
Method: CCTE_Deisenroth_AIME_384WELL (AIME metabolism assay) is a cell-based, single-readout assay that uses VM7Luc4E2, a human mammary gland/breast cell line, with measurements taken at 24 hour after chemical dosing in a 384-well plate.CCTE_Deisenroth_AIME_384WELL_LUC_Active is one of four assay components measured or calculated from the CCTE_Deisenroth_AIME_384WELL assay. It is designed to make measurements of luciferase induction, a form of inducible reporter, as detected with bioluminescence signals by luciferase-coupled ATP quantitation technology.CCTE_Deisenroth_AIME_384WELL_LUC_Active is a component of the CCTE_Deisenroth_AIME_384WELL assay that measures the effect of retroftting the VM7Luc ERTA assay with the Alginate Immobolization of Metabolic Enzymes (AIME) metabolism method. AIME is optimized to impart phase I hepatic metabolism using phenobarbital/beta-naphthoflavone induced hepatic S9 from male Sprague Dawley rats. Parent chemicals are incubated for 2 hours in the AIME assay prior to transfer to the VM7Luc ERTA assay plate. […] This endpoint evaluates reporter induction in metabolism positive mode. Using a type of inducible reporter in VM7Luc cells, gain-of-signal activity can be used to understand changes in the reporter gene as they relate to xenobiotic metabolism and the gene ESR1. This assay endpoint, CCTE_Deisenroth_AIME_384WELL_LUC_Active, was analyzed in the positive analysis fitting direction relative to 17beta-estradiol as the positive control in the ERTA assay. To generalize the intended target to other relatable targets, this assay endpoint is annotated to the nuclear receptor intended target family, where the subfamily is steroidal.
The AIME procedure consists of a preparative "pre-stamping" step using a barium chloride/poly-L-lysine (PLL) solution followed by "stamping" the lid in alginate-hepatic S9 (metabolism positive) or alginate-water (metabolism negative) to form microspheres. Once stamping is completed, the AIME lids are placed in duplicate microplates (metabolism positive or negative) containing chemical solutions and incubated for two hours to facilitate metabolic reactions. The conditioned medium, containing parent chemical or metabolites, is then transferred to the cell-based VM7Luc Estrogen Receptor Transactivation Assay (ERTA) for 24 hours. A typical experimental design tests a 10-point concentration series (0.002 - 200 uM) for 8 compounds (96-well format)1 or 32 compounds (384-well format)2 in single technical replicate. AIME assay controls include trans-stilbene (bioactivated control) and ethylparaben (bioinactivated control). ERTA assay plate controls include 17-beta estradiol (positive control) and DMSO (solvent control). Experiments typically comprise a minimum of four experimental replicates (n=4).

Estrogen receptor (Homo sapiens), sequence (P03372 whole entry, looked up): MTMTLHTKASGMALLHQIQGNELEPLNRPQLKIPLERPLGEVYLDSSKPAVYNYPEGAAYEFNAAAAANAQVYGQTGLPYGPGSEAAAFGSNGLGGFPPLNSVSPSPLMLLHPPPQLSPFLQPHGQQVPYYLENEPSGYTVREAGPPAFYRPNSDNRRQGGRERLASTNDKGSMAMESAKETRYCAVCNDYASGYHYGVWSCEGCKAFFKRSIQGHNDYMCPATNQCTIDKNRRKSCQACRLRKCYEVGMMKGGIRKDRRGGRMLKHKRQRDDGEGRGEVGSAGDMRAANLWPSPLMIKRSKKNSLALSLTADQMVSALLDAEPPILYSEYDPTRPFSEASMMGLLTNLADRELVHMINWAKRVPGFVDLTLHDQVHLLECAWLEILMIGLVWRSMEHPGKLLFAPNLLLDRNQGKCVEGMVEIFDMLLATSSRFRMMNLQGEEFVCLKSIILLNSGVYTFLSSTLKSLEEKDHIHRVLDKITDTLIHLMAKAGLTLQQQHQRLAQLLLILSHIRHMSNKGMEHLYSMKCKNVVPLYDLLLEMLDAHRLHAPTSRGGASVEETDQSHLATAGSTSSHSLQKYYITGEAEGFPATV

Question: How did the outcome turn out when Cc1ccc(C(C)C)cc1 was run?
Answer: inactive

Question: With Cc1oc2c(NC(=O)c3c(Cl)cccc3Cl)cccc2c1C(C)(C)O as the compound, how does the outcome read?
Answer: inactive

Question: CCCCCCCCCCCO was tested. Which outcome did it give?
Answer: inactive

Question: For CC[C@H](NC(=O)c1cc(F)ccc1NS(=O)(=O)c1cccc2cccnc12)c1ccccc1, which outcome is on record?
Answer: inactive

Question: For OCCO, which AC50 is on record?
Answer: 28.2 µM (active)

Question: With O=C(Nc1ccc(Cl)cc1)Nc1ccc(Cl)c(Cl)c1 as the compound, how does the outcome read?
Answer: inactive

Question: For O=c1[nH]sc2ccccc12, which outcome is on record?
Answer: inactive

Question: How did the outcome turn out when CCCCCCCCN(C)CCCCCCCC was run?
Answer: inactive

Question: How did the outcome turn out when O=C(O)Cn1c(=O)n(Cc2ccc(Br)cc2F)c(=O)c2ccc(Cl)cc21 was run?
Answer: inactive

Question: How did the outcome turn out when COc1cccc([C@H](O)C2CCN(CCc3ccc(F)cc3)CC2)c1OC was run?
Answer: inactive

Question: With Cc1cn([C@H]2C[C@H](N=[N+]=[N-])[C@@H](CO)O2)c(=O)[nH]c1=O as the compound, how does the outcome read?
Answer: inactive

Question: With CC(C)(C)c1cc(/C=C2\SC(N)=NC2=O)cc(C(C)(C)C)c1O as the compound, how does the outcome read?
Answer: inactive

Question: CCN(CC)C(=O)c1cc(S(=O)(=O)Cc2ccccc2)c(N2CCC(c3ccccc3)CC2)cc1N(CC)CCN(C)C was tested. Which outcome did it give?
Answer: inactive

Question: CCCOC(=O)c1cc(O)c(O)c(O)c1 was tested. Which AC50 did it give?
Answer: 35.9 µM (active)

Question: Which AC50 does the source give for Cc1c2ccccc2c(C)c2c1ccc1ccccc12 here?
Answer: 13.9 µM (active)

Question: How did the outcome turn out when COCC(C)OCC(C)OCC(C)O (stereo not drawn) was run?
Answer: inactive

Question: How did the outcome turn out when c1ccc2ccccc2c1 was run?
Answer: inactive

Question: With OC12N=C(c3ccccc3)SC1Cc1cc(Cl)ccc12 (stereo not drawn) as the compound, how does the outcome read?
Answer: inactive
